Experimental data taken from PubChem BioAssay.
Active and inactive are the calls of the source.

Experiment: small-molecule microarray binders of probe aCHRDL2, primary screen, biochemical, biotinylated probe, 635/667 nm fluorescence (AID 1100)
Conditions: higher = more signal

Compound	composite z-score
CCOC(=O)C1=CC[C@@H](c2ccccc2C(F)(F)F)N(S(=O)(=O)c2ccc(C)cc2)[C@H]1c1ccc(C#N)cc1	0.276
O[C@@H](Cc1ccccc1)[C@@H](/C=C/C1CC1)N(CC#Cc1ccccc1)Cc1cccc(Cl)c1	1.34
CN(C)CCCCNC(=O)[C@@H]1C[C@@H]2C(=O)N[C@@H](Cc3ccccc3)C(=O)N2[C@@H]1c1cccc(OCCO)c1	0.393
COc1ccc([Si](C)(C)[C@@H]2[C@@H](CC(=O)N(CCO)Cc3ccccc3)O[C@]3(C(=O)N(c4ccccc4)c4ccccc43)[C@H]2C)cc1	-0.426
CC=CC(O)C1C=CC2C(=O)N(c3ccccc3)C(=O)C2N1Nc1ccccc1F (stereo unspecified)	0.76
C=CC1c2cc(O)c(OC)cc2CCN1Cc1cc2c(cc1Br)OCO2 (stereo unspecified)	1.04
CC(C)C(CO)N1C(=O)[C@@H]2C3C(=O)OCCC/C=C\[C@H]3OC23C=CCN(C(C)(C)C)C(=O)[C@@H]13 (stereo partly specified)	-0.384
[N-]=[N+]=NCc1ccccc1C[C@@]1(C(=O)N2CCCCC2)N=C(c2ccc(OCCCO)cc2)O[C@@H]1c1ccccc1	0.751
O=C1C[C@@](C(=O)NCCN2CCOCC2)(c2ccc([N+](=O)[O-])cc2)[C@@H](c2ccc(CO)cc2I)N1C1CCCCC1	-0.0907
COC(=O)c1c(CC[C@@H](CO)NC(=O)N2CCC[C@H]2Cn2cc(Cc3ccccc3)nn2)oc(C(C)=O)c1C(=O)OC	-0.553
O=C1NC(=O)C2C1C=CC(C(O)c1cccc3ccccc13)N2Nc1ccc(Cl)cc1Cl (stereo unspecified)	1.16
N#Cc1ccc(C(O)C2C=CC3C(=O)N(c4ccccc4)C(=O)C3N2Nc2ccccc2)cc1 (stereo unspecified)	1
COC(=O)[C@@]1(Cc2ccc(OC)cc2)[C@H]2c3cc(C(=O)N(C)C)n(C[C@H](O)CO)c3C[C@H]2CN1C(=O)c1ccccc1	1.62
COc1cc(OC)c(C(O)C2C=CC3C(=O)N(c4ccccc4)C(=O)C3N2Nc2ccccc2)cc1Br (stereo unspecified)	0.612
COCCCNC(=O)[C@@]1(Cc2ccccc2N=[N+]=[N-])N=C(c2ccc(OCCCO)cc2)O[C@H]1c1ccccc1	1.01
C=C(C)C1CCC(C(O)C2C=CC3C(=O)N(C)C(=O)C3N2N2CCCCC2)CC1 (stereo unspecified)	0.67
Cc1ccc(S[C@]2(C(=O)O)CC(=O)N(C3Cc4ccccc4C3)[C@@H]2c2ccc(CO)cc2)cc1	1.08
O=C1C2C=CC(C(O)c3ccc(Br)cc3)N(Nc3ccccc3F)C2C(=O)N1c1ccccc1 (stereo unspecified)	0.703
CC(C)(C)N1CC=CC23O[C@@H]4C=CCCOC(=O)C4[C@H]2C(=O)N(CCO)[C@@H]3C1=O (stereo partly specified)	-0.254
C=CCNC(=O)[C@H]1[C@@H]2C(=O)O[C@@H](c3ccccc3)[C@@H](c3ccccc3)N2[C@@H](c2ccc(O)cc2)[C@]12C(=O)N(C(=O)OCCOC)c1ccccc12	-0.0623
C[C@@H]1NC(=O)[C@@]23C(=O)N[C@@H](Cc4ccccc4)C2[C@H](C)[C@@]2(C)O[C@H]2C3/C=C/C/C=C\CNC(=O)[C@@H]2CCCN2C1=O (stereo partly specified)	-0.339
COCCOC(=O)N1C(=O)[C@@]2(c3cc(C#Cc4ccc(OC)cc4)ccc31)[C@H](C(=O)Nc1nc3ccccc3s1)[C@H]1C(=O)O[C@H](c3ccccc3)[C@H](c3ccccc3)N1[C@@H]2c1ccc(O)cc1	-0.0767
CN(C)C(=O)C1N=C(c2ccc(OCCCO)cc2)N(c2ccccc2)O1 (stereo unspecified)	-0.0552
O=C(NCC(F)(F)F)[C@@H]1c2ccccc2C(=O)N(Cc2ccc(OC(F)(F)F)cc2)[C@H]1c1ccc(CO)cc1	0.433
[N-]=[N+]=Nc1ccccc1[C@H]1OC(c2ccc(OCCCO)cc2)=N[C@@]1(Cc1ccccc1)C(=O)N1CCCCC1	1.13

Experiment: splicing luciferase reporter signal modulators, primary screen, spliceosome inhibition project, cell-based, HEK293, splice +/- reporter (AID 1101);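 further: HEK293 cells carrying a splicing-competent luciferase reporter gene; test concentration not given here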
Conditions: luminescence, 24 h, higher = more signal, called active from +8 up or from −8 down

Compound	z-score
COCCOC(=O)N1C(=O)[C@@]2(c3cc(C#CC4=CCCCC4)ccc31)[C@H](c1ccccc1OCCO)N1[C@H](c3ccccc3)[C@H](c3ccccc3)OC(=O)[C@H]1[C@@H]2C(=O)Nc1nc2ccccc2s1	-1.62 (inactive)
CCCNC(=O)[C@@H]1c2ccccc2C(=O)N(C(C)C)[C@H]1c1ccc(CO)cc1	0.844 (inactive)
CCCCO[C@H]1C[C@H]2C(I)=C[C@@H]1C(=O)[C@]21CO1	-0.26 (inactive)
CC(C)(C)OC(=O)CC[C@]1(C(=O)NCC(O)CO)N=C(c2ccc(OCCCO)cc2)O[C@H]1c1ccccc1 (stereo partly specified)	-0.495 (inactive)
C=CC[C@]1(C(=O)O)COC(c2ccc(OCCCO)cc2)=N1	-0.565 (inactive)
CN1C(=O)C2C=CC(C(O)c3ccccn3)N(N(c3ccccc3)c3ccccc3)C2C1=O (stereo unspecified)	0.527 (inactive)
[N-]=[N+]=NCc1ccccc1C[C@@]1(C(=O)N2CCOCC2)N=C(c2ccc(OCCCO)cc2)O[C@@H]1c1ccccc1	-0.691 (inactive)
CC(=O)NCCCC[C@@H]1NC(=O)[C@@H]2C[C@H](C(=O)NCCCC[N+](C)(C)C)[C@H](c3ccc(O)cc3)N2C1=O	-1.47 (inactive)
C[C@H]1NC(=O)[C@@]23C(=O)N[C@@H](Cc4ccccc4)C2[C@H](C)[C@@]2(C)O[C@H]2C3/C=C/C/C=C\CNC(=O)[C@H](Cc2ccccc2)NC1=O (stereo partly specified)	0.106 (inactive)
[N-]=[N+]=Nc1ccccc1C[C@]1(C(N)=O)N=C(c2ccc(OCCCO)cc2)O[C@H]1c1ccccc1N=[N+]=[N-]	-1.82 (inactive)
O=C1O[C@@H](c2ccccc2)[C@@H](c2ccccc2)N2[C@@H](c3ccc(O)cc3)[C@]3(C(=O)Nc4ccc(C#CC5=CCCCC5)cc43)[C@@H](C(=O)NC[C@H](O)c3ccccc3)[C@H]12	-1.41 (inactive)
CCOC(=O)C1=CC[C@@H](c2ccccc2C(F)(F)F)N(S(=O)(=O)c2ccc(C)cc2)[C@H]1c1ccc(C#N)cc1	-0.476 (inactive)
O[C@@H](Cc1ccccc1)[C@@H](/C=C/C1CC1)N(CC#Cc1ccccc1)Cc1cccc(Cl)c1	-1.61 (inactive)
CN(C)CCCCNC(=O)[C@@H]1C[C@@H]2C(=O)N[C@@H](Cc3ccccc3)C(=O)N2[C@@H]1c1cccc(OCCO)c1	-1.88 (inactive)
COc1ccc([Si](C)(C)[C@@H]2[C@@H](CC(=O)N(CCO)Cc3ccccc3)O[C@]3(C(=O)N(c4ccccc4)c4ccccc43)[C@H]2C)cc1	-2.14 (inactive)
CC=CC(O)C1C=CC2C(=O)N(c3ccccc3)C(=O)C2N1Nc1ccccc1F (stereo unspecified)	0.095 (inactive)
C=CC1c2cc(O)c(OC)cc2CCN1Cc1cc2c(cc1Br)OCO2 (stereo unspecified)	0.203 (inactive)
CC(C)C(CO)N1C(=O)[C@@H]2C3C(=O)OCCC/C=C\[C@H]3OC23C=CCN(C(C)(C)C)C(=O)[C@@H]13 (stereo partly specified)	0.476 (inactive)

Compound	z-score
[N-]=[N+]=NCc1ccccc1C[C@@]1(C(=O)N2CCCCC2)N=C(c2ccc(OCCCO)cc2)O[C@@H]1c1ccccc1	-0.422 (inactive)
O=C1C[C@@](C(=O)NCCN2CCOCC2)(c2ccc([N+](=O)[O-])cc2)[C@@H](c2ccc(CO)cc2I)N1C1CCCCC1	-0.131 (inactive)
COC(=O)c1c(CC[C@@H](CO)NC(=O)N2CCC[C@H]2Cn2cc(Cc3ccccc3)nn2)oc(C(C)=O)c1C(=O)OC	-0.311 (inactive)
O=C1NC(=O)C2C1C=CC(C(O)c1cccc3ccccc13)N2Nc1ccc(Cl)cc1Cl (stereo unspecified)	1.02 (inactive)
N#Cc1ccc(C(O)C2C=CC3C(=O)N(c4ccccc4)C(=O)C3N2Nc2ccccc2)cc1 (stereo unspecified)	-1.04 (inactive)
COC(=O)[C@@]1(Cc2ccc(OC)cc2)[C@H]2c3cc(C(=O)N(C)C)n(C[C@H](O)CO)c3C[C@H]2CN1C(=O)c1ccccc1	-0.872 (inactive)
COc1cc(OC)c(C(O)C2C=CC3C(=O)N(c4ccccc4)C(=O)C3N2Nc2ccccc2)cc1Br (stereo unspecified)	0.528 (inactive)
COCCCNC(=O)[C@@]1(Cc2ccccc2N=[N+]=[N-])N=C(c2ccc(OCCCO)cc2)O[C@H]1c1ccccc1	0.181 (inactive)
C=C(C)C1CCC(C(O)C2C=CC3C(=O)N(C)C(=O)C3N2N2CCCCC2)CC1 (stereo unspecified)	0.929 (inactive)
Cc1ccc(S[C@]2(C(=O)O)CC(=O)N(C3Cc4ccccc4C3)[C@@H]2c2ccc(CO)cc2)cc1	0.2 (inactive)
O=C1C2C=CC(C(O)c3ccc(Br)cc3)N(Nc3ccccc3F)C2C(=O)N1c1ccccc1 (stereo unspecified)	-1.93 (inactive)
CC(C)(C)N1CC=CC23O[C@@H]4C=CCCOC(=O)C4[C@H]2C(=O)N(CCO)[C@@H]3C1=O (stereo partly specified)	0.288 (inactive)
C=CCNC(=O)[C@H]1[C@@H]2C(=O)O[C@@H](c3ccccc3)[C@@H](c3ccccc3)N2[C@@H](c2ccc(O)cc2)[C@]12C(=O)N(C(=O)OCCOC)c1ccccc12	-1.59 (inactive)
C[C@@H]1NC(=O)[C@@]23C(=O)N[C@@H](Cc4ccccc4)C2[C@H](C)[C@@]2(C)O[C@H]2C3/C=C/C/C=C\CNC(=O)[C@@H]2CCCN2C1=O (stereo partly specified)	-0.0139 (inactive)
COCCOC(=O)N1C(=O)[C@@]2(c3cc(C#Cc4ccc(OC)cc4)ccc31)[C@H](C(=O)Nc1nc3ccccc3s1)[C@H]1C(=O)O[C@H](c3ccccc3)[C@H](c3ccccc3)N1[C@@H]2c1ccc(O)cc1	-0.591 (inactive)
CN(C)C(=O)C1N=C(c2ccc(OCCCO)cc2)N(c2ccccc2)O1 (stereo unspecified)	-1.06 (inactive)
O=C(NCC(F)(F)F)[C@@H]1c2ccccc2C(=O)N(Cc2ccc(OC(F)(F)F)cc2)[C@H]1c1ccc(CO)cc1	-0.693 (inactive)
[N-]=[N+]=Nc1ccccc1[C@H]1OC(c2ccc(OCCCO)cc2)=N[C@@]1(Cc1ccccc1)C(=O)N1CCCCC1	1.35 (inactive)
